# Measurements: PubChem BioAssay AID2429 (National Center for Advancing Translational Sciences (NCATS), 2010)
# The list shows a part of the results. Activity calls are given as the source filed them. Calls follow the shape of the full dose curve.
# Biological target: 15-hydroxyprostaglandin dehydrogenase [NAD(+)] (Homo sapiens) (UniProt P15428)
# Assay: Confirmation qHTS Assay for Inhibitors of HPGD (15-Hydroxyprostaglandin Dehydrogenase)
# Details: recombinant HPGD, NADH fluorescence, PGE2 substrate
# Description: Assay Overview: Human 15-Hydroxyprostaglandin dehydrogenase (HPGD) catalyzes the inactivation of prostaglandin E2, and plays a major role in cancer biology by antagonizing the oncogenic potential of cyclooxygenase type 2 (COX2). Assays are available, based on absorbance/fluorescence increase of NADH with the substrate 15-OH prostaglandin E2. Inhibition of HPGD activity was screened by utilizing prostaglandin as an electron donor and NAD+ as an electron acceptor/cofactor. An increase in the fluorescence intensity due to conversion of NAD+ to NADH was used to measure the enzyme activity. This assay is a confirmation screen of primary qHTS protocol (See AID 894). References 1. Myung SJ, Rerko RM, Yan M, Platzer P, Guda K, Dotson A, Lawrence E, Dannenberg AJ, Lovgren AK, Luo G, Pretlow TP, Newman RA, Willis J, Dawson D, Markowitz SD. 15-Hydroxyprostaglandin dehydrogenase is an in vivo suppressor of colon tumorigenesis. Proc Natl Acad Sci U S A. 2006 Aug 8;103(32):12098-102. 2. […]
# Buffer: 50 mM Tris-HCl, 0.01% Tween 20, pH 8. […] The plates were immediately transferred to and read 5 times every 30 seconds on ViewLux High-throughput CCD imager (Perkin-Elmer) using 360 nm excitation and 450 nm emission fluorescence protocol. The fluorescence intensity difference between the last and the first time points was used to compute reaction progress.
# 15-hydroxyprostaglandin dehydrogenase [NAD(+)] (Homo sapiens), sequence (P15428 whole entry, looked up): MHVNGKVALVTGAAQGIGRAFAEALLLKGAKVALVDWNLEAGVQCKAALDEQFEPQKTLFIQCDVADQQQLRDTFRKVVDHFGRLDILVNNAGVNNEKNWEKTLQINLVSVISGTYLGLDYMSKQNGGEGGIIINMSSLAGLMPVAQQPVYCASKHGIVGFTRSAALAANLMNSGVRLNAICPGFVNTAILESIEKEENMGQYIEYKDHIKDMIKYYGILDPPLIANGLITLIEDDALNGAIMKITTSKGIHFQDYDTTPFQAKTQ
smiles,measurement,value
CCN(CC)C(=O)c1ccc(NC(=O)c2cc(-n3cnnc3)ccc2Cl)cc1,Potency,7.08 µM (active)
